Reference: PubChem BioAssay AID1159580 (chemical genetic matrix, 2015)
Out of some 5,500 compounds screened, about 2,000 (36%) were called active. Inconclusive results (about 18%) are left out. Rule as the data show it: active = normalized growth mostly below about 0.91 (no sharp cut-off); inconclusive = no clear call, values can overlap the other calls; inactive = mostly above about 0.92. Some of the results follow.

Experiment: chemical genetic growth profiling, strain panel (AID 1159580);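 also: tested at 20 µM; growth read once vehicle control cultures reached saturation at 30 °C; 1 = growth at the plate median or of vehicle wells; lower values mean less growth of the strain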
Conditions: growth OD

Measured: normalized growth

O=C1CN(/N=C\c2ccc([N+](=O)[O-])o2)C(=O)N1
active: S. cerevisiae deletion strains, locus YMR058W, strain fet3, stronger effect = lower value 0.898 | S. cerevisiae deletion strains, locus YNL250W, strain rad50, stronger effect = lower value 0.877
inactive: S. cerevisiae deletion strains, locus YJR075W, strain HOC1, stronger effect = lower value 0.986 | S. cerevisiae deletion strains, locus YKL009W, strain mrt4, stronger effect = lower value 0.967 | S. cerevisiae deletion strains, locus YKL068W, stronger effect = lower value 1 | S. cerevisiae deletion strains, locus YKL085W, strain MDH1 (second series), stronger effect = lower value 0.991 | S. cerevisiae deletion strains, locus YKL085W, strain MDH1, stronger effect = lower value 0.991 | S. cerevisiae deletion strains, locus YKL160W, strain elf1, stronger effect = lower value 0.985 | S. cerevisiae deletion strains, locus YKL190W, strain CNB1, stronger effect = lower value 0.996 | S. cerevisiae deletion strains, locus YKR001C, strain vps1, stronger effect = lower value 0.965 | S. cerevisiae deletion strains, locus YKR026C, strain gcn3, stronger effect = lower value 0.979 | S. cerevisiae deletion strains, locus YKR091W, strain srl3, stronger effect = lower value 0.979 | S. cerevisiae deletion strains, locus YLL001W, strain dnm1, stronger effect = lower value 1 | S. cerevisiae deletion strains, locus YLL026W, stronger effect = lower value 0.992 | S. cerevisiae deletion strains, locus YLL041C, strain sdh2, stronger effect = lower value 0.978 | S. cerevisiae deletion strains, locus YLR027C, strain aat2, stronger effect = lower value 0.975 | S. cerevisiae deletion strains, locus YLR039C, strain RIC1, stronger effect = lower value 0.983 | S. cerevisiae deletion strains, locus YLR058C, strain SHM2, stronger effect = lower value 1.01 | S. cerevisiae deletion strains, locus YLR102C, strain apc9, stronger effect = lower value 0.993 | S. cerevisiae deletion strains, locus YLR113W, strain HOG1, stronger effect = lower value 0.968 | S. cerevisiae deletion strains, locus YLR221C, strain rsa3, stronger effect = lower value 0.976 | S. cerevisiae deletion strains, locus YLR258W, strain gsy2, stronger effect = lower value 0.975 | S. cerevisiae deletion strains, locus YLR262C, strain YPT6 (second series), stronger effect = lower value 0.976 | S. cerevisiae deletion strains, locus YLR262C, strain YPT6, stronger effect = lower value 1.04 | S. cerevisiae deletion strains, locus YLR268W, strain sec22, stronger effect = lower value 0.996 | S. cerevisiae deletion strains, locus YLR320W, strain mms22, stronger effect = lower value 0.935 | S. cerevisiae deletion strains, locus YLR330W, strain CHS5, stronger effect = lower value 1 | S. cerevisiae deletion strains, locus YLR342W, strain FKS1 (second series), stronger effect = lower value 0.983 | S. cerevisiae deletion strains, locus YLR342W, strain FKS1, stronger effect = lower value 0.979 | S. cerevisiae deletion strains, locus YLR357W, strain rsc2, stronger effect = lower value 0.954 | S. cerevisiae deletion strains, locus YLR370C, strain arc18, stronger effect = lower value 0.985 | S. cerevisiae deletion strains, locus YLR371W, strain rom2, stronger effect = lower value 1.01 | S. cerevisiae deletion strains, locus YLR384C, strain iki3, stronger effect = lower value 0.986 | S. cerevisiae deletion strains, locus YLR418C, strain cdc73, stronger effect = lower value 0.885 | S. cerevisiae deletion strains, locus YML016C, strain PPZ1, stronger effect = lower value 0.998 | S. cerevisiae deletion strains, locus YML032C, strain rad52, stronger effect = lower value 0.929 | S. cerevisiae deletion strains, locus YML120C, strain ndi1, stronger effect = lower value 0.982 | S. cerevisiae deletion strains, locus YML124C, strain tub3, stronger effect = lower value 0.991 | S. cerevisiae deletion strains, locus YMR078C, strain ctf18, stronger effect = lower value 0.989 | S. cerevisiae deletion strains, locus YMR125W, strain sto1, stronger effect = lower value 0.943 | S. cerevisiae deletion strains, locus YMR129W, stronger effect = lower value 0.965 | S. cerevisiae deletion strains, locus YMR205C, strain PFK2, stronger effect = lower value 0.993 | S. cerevisiae deletion strains, locus YMR223W, strain ubp8, stronger effect = lower value 0.949 | S. cerevisiae deletion strains, locus YMR231W, strain pep5, stronger effect = lower value 0.985 | S. cerevisiae deletion strains, locus YMR263W, strain SAP30, stronger effect = lower value 0.977 | S. cerevisiae deletion strains, locus YMR307W, strain GAS1, stronger effect = lower value 0.973 | S. cerevisiae deletion strains, locus YNL067W, strain RPL9B, stronger effect = lower value 0.982 | S. cerevisiae deletion strains, locus YNL071W, strain lat1, stronger effect = lower value 0.959 | S. cerevisiae deletion strains, locus YNL128W, strain TEP1, stronger effect = lower value 0.974 | S. cerevisiae deletion strains, locus YNL153C, strain GIM3, stronger effect = lower value 0.966 | S. cerevisiae deletion strains, locus YNL183C, strain NPR1, stronger effect = lower value 0.879 | S. cerevisiae deletion strains, locus YNL209W, strain ssb2, stronger effect = lower value 0.975 | S. cerevisiae deletion strains, locus YNL233W, strain BNI4, stronger effect = lower value 0.995 | S. cerevisiae deletion strains, locus YNL248C, strain rpa49, stronger effect = lower value 0.923 | S. cerevisiae deletion strains, locus YNL271C, strain bni1, stronger effect = lower value 0.998 | S. cerevisiae deletion strains, locus YNL298W, strain CLA4, stronger effect = lower value 0.991 | S. cerevisiae deletion strains, locus YNL307C, strain MCK1, stronger effect = lower value 0.952 | S. cerevisiae deletion strains, locus YNL322C, strain KRE1 (second series), stronger effect = lower value 0.98 | S. cerevisiae deletion strains, locus YNL322C, strain KRE1, stronger effect = lower value 1.01 | S. cerevisiae deletion strains, locus YNR049C, strain mso1, stronger effect = lower value 0.984 | S. cerevisiae deletion strains, locus YNR052C, strain pop2, stronger effect = lower value 0.998 | S. cerevisiae deletion strains, locus YOL006C, strain TOP1, stronger effect = lower value 1.03 | S. cerevisiae deletion strains, locus YOL012C, strain htz1 0.88 | S. cerevisiae deletion strains, locus YOL147C, strain pex11, stronger effect = lower value 0.999 | S. cerevisiae deletion strains, locus YOR001W, strain rrp6, stronger effect = lower value 0.977 | S. cerevisiae deletion strains, locus YOR061W, strain CKA2, stronger effect = lower value 0.998 | S. cerevisiae deletion strains, locus YOR069W, strain VPS5, stronger effect = lower value 0.999 | S. cerevisiae deletion strains, locus YOR070C, strain gyp1, stronger effect = lower value 0.98 | S. cerevisiae deletion strains, locus YOR080W, strain dia2, stronger effect = lower value 0.983 | S. cerevisiae deletion strains, locus YOR083W, strain WHI5, stronger effect = lower value 1 | S. cerevisiae deletion strains, locus YOR106W, strain vam3, stronger effect = lower value 0.969 | S. cerevisiae deletion strains, locus YOR136W, strain idh2, stronger effect = lower value 0.983 | S. cerevisiae deletion strains, locus YOR144C, strain elg1, stronger effect = lower value 1.02 | S. cerevisiae deletion strains, locus YOR184W, strain ser1, stronger effect = lower value 0.932 | S. cerevisiae deletion strains, locus YOR231W, strain MKK1, stronger effect = lower value 0.889 | S. cerevisiae deletion strains, locus YOR265W, strain rbl2, stronger effect = lower value 0.979 | S. cerevisiae deletion strains, locus YOR270C, strain vph1, stronger effect = lower value 0.874 | S. cerevisiae deletion strains, locus YOR290C, strain snf2, stronger effect = lower value 0.961 | S. cerevisiae deletion strains, locus YOR316C, strain cot1, stronger effect = lower value 0.999 | S. cerevisiae deletion strains, locus YPL051W, strain arl3, stronger effect = lower value 0.979 | S. cerevisiae deletion strains, locus YPL055C, strain LGE1, stronger effect = lower value 0.97 | S. cerevisiae deletion strains, locus YPL078C, strain atp4, stronger effect = lower value 0.956 | S. cerevisiae deletion strains, locus YPL106C, strain sse1, stronger effect = lower value 0.964 | S. cerevisiae deletion strains, locus YPL240C, strain hsp82, stronger effect = lower value 0.974 | S. cerevisiae deletion strains, locus YPL241C, strain CIN2, stronger effect = lower value 0.996 | S. cerevisiae deletion strains, locus YPL256C, strain CLN2, stronger effect = lower value 0.956 | S. cerevisiae deletion strains, locus YPR119W, strain clb2, stronger effect = lower value 1 | S. cerevisiae deletion strains, locus YPR141C, strain kar3, stronger effect = lower value 1.01 | S. cerevisiae deletion strains, locus YPR163C, strain tif3, stronger effect = lower value 1 | S. cerevisiae deletion strains, locus YPR167C, strain met16, stronger effect = lower value 1 | S. cerevisiae deletion strains, strain wtn01, stronger effect = lower value 0.99 | S. cerevisiae strains, strain wild type, stronger effect = lower value 0.997
